In PubChem BioAssay AID1159580 (chemical genetic matrix, 2015):
Among all 5,500 compounds or so, about 2,000 (36%) were called active. Not shown: some 18% with an inconclusive outcome. The list shows a part of the results. Values without a mark were called inactive. Cut-off read from the data, not from the text of the source: active = normalized growth mostly below about 0.91 (no sharp cut-off); inconclusive = no clear call, values can overlap the other calls; inactive = mostly above about 0.92.

Assay: chemical genetic growth profiling, strain panel (AID 1159580);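 note: tested at 20 µM; growth read once vehicle control cultures reached saturation at 30 °C; 1 = growth at the plate median or of vehicle wells; lower values mean less growth of the strain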
Conditions: growth OD
[1] = S. cerevisiae deletion strains, locus YDL101C, strain DUN1, active compounds read low
[2] = S. cerevisiae deletion strains, locus YHR030C, strain SLT2, active compounds read low

Which normalized growth (S. cerevisiae deletion strains, locus YAL013W, strain DEP1, active compounds read low) does the source give for `Clc1cccc(Cl)c1CSC1=NCCCN1C1CCCCC1` here?
The normalized growth was 0.999.

What about the normalized growth (S. cerevisiae deletion strains, locus YBR229C, strain ROT2, active compounds read low) of the same compound?
Its normalized growth is 1.

What about the normalized growth [1] of the same compound?
Its normalized growth is 1.

What about the normalized growth (S. cerevisiae deletion strains, locus YDR150W, strain NUM1, active compounds read low) of the same compound?
The normalized growth was 0.993.

And the normalized growth (S. cerevisiae deletion strains, locus YEL061C, strain CIN8, active compounds read low)?
Its normalized growth is 0.973.

And the normalized growth (S. cerevisiae deletion strains, locus YGR078C, strain PAC10, active compounds read low)?
Its normalized growth is 1.

And the normalized growth (S. cerevisiae deletion strains, locus YGR229C, strain SMI1, active compounds read low)?
The normalized growth was 1.

And the normalized growth [2]?
The normalized growth was 0.967.

What about the normalized growth (S. cerevisiae deletion strains, locus YHR087W, strain rtc3, active compounds read low) of the same compound?
Its normalized growth is 1.01.

And the normalized growth (S. cerevisiae deletion strains, locus YJL187C, strain SWE1, active compounds read low)?
The normalized growth was 1.01.

And the normalized growth (S. cerevisiae deletion strains, locus YJR043C, strain POL32, active compounds read low)?
Its normalized growth is 1.

What about the normalized growth (S. cerevisiae deletion strains, locus YJR075W, strain HOC1, active compounds read low) of the same compound?
Its normalized growth is 1.03.

What about the normalized growth (S. cerevisiae deletion strains, locus YLR039C, strain RIC1, active compounds read low) of the same compound?
Its normalized growth is 1.

And the normalized growth (S. cerevisiae deletion strains, locus YLR058C, strain SHM2 (second series), active compounds read low)?
The normalized growth was 0.993.

What about the normalized growth (S. cerevisiae deletion strains, locus YLR085C, strain ARP6, active compounds read low) of the same compound?
The normalized growth was 0.987.

And the normalized growth (S. cerevisiae deletion strains, locus YLR262C, strain YPT6, active compounds read low)?
The normalized growth was 1.01.

And the normalized growth (S. cerevisiae deletion strains, locus YML094W, strain GIM5, active compounds read low)?
The normalized growth was 0.988.

What about the normalized growth (S. cerevisiae deletion strains, locus YMR219W, strain ESC1, active compounds read low) of the same compound?
The normalized growth was 0.994.

And the normalized growth (S. cerevisiae deletion strains, locus YMR263W, strain SAP30, active compounds read low)?
The normalized growth was 1.01.

What about the normalized growth (S. cerevisiae deletion strains, locus YNL153C, strain GIM3, active compounds read low) of the same compound?
Its normalized growth is 0.985.

What about the normalized growth (S. cerevisiae deletion strains, locus YNL298W, strain CLA4 (second series), active compounds read low) of the same compound?
The normalized growth was 0.998.

What about the normalized growth (S. cerevisiae deletion strains, locus YNL322C, strain KRE1, active compounds read low) of the same compound?
Its normalized growth is 1.

What about the normalized growth (S. cerevisiae deletion strains, locus YNR030W, strain Alg12, active compounds read low) of the same compound?
Its normalized growth is 0.975.

And the normalized growth (S. cerevisiae deletion strains, locus YOL006C, strain TOP1, active compounds read low)?
The normalized growth was 0.986.

What about the normalized growth (S. cerevisiae deletion strains, locus YPL055C, strain LGE1, active compounds read low) of the same compound?
The normalized growth was 1.05.

What about the normalized growth (S. cerevisiae deletion strains, locus YPL241C, strain CIN2, active compounds read low) of the same compound?
Its normalized growth is 0.992.

And the normalized growth (S. cerevisiae deletion strains, locus YPR135W, strain CTF4, active compounds read low)?
The normalized growth was 1.09.

And the normalized growth (S. cerevisiae strains, strain wild type, active compounds read low)?
The normalized growth was 1.

With `Nc1ccccc1SCc1c(Cl)cccc1Cl` as the compound, how does the normalized growth (S. cerevisiae deletion strains, locus YAR019C, strain CDC15, active compounds read low) read?
The normalized growth was 0.949.

And the normalized growth (S. cerevisiae deletion strains, locus YBL105C, strain PKC1, active compounds read low)?
The normalized growth was 0.947.

What about the normalized growth (S. cerevisiae deletion strains, locus YBR135W, strain CKS1, active compounds read low) of the same compound?
Its normalized growth is 0.957.

What about the normalized growth (S. cerevisiae deletion strains, locus YBR136W, strain MEC1, active compounds read low) of the same compound?
The normalized growth was 0.945.

What about the normalized growth (S. cerevisiae deletion strains, locus YBR160W, strain CDC28, active compounds read low) of the same compound?
The normalized growth was 0.953.

What about the normalized growth (S. cerevisiae deletion strains, locus YDL017W, strain CDC7, active compounds read low) of the same compound?
Its normalized growth is 0.952.

What about the normalized growth (S. cerevisiae deletion strains, locus YDL028C, strain MPS1, active compounds read low) of the same compound?
Its normalized growth is 0.947.

And the normalized growth [1]?
The normalized growth was 0.953.

What about the normalized growth (S. cerevisiae deletion strains, locus YDL108W, strain KIN28, active compounds read low) of the same compound?
The normalized growth was 0.954.

And the normalized growth (S. cerevisiae deletion strains, locus YDL132W, strain cdc53, active compounds read low)?
The normalized growth was 0.94.

What about the normalized growth (S. cerevisiae deletion strains, locus YDL214C, strain PRR2, active compounds read low) of the same compound?
Its normalized growth is 0.889.

And the normalized growth (S. cerevisiae deletion strains, locus YDR052C, strain DBF4, active compounds read low)?
The normalized growth was 0.962.

And the normalized growth (S. cerevisiae deletion strains, locus YDR054C, strain cdc34, active compounds read low)?
The normalized growth was 0.943.

What about the normalized growth (S. cerevisiae deletion strains, locus YDR226W, strain ADK1, active compounds read low) of the same compound?
The normalized growth was 0.969.

What about the normalized growth (S. cerevisiae deletion strains, locus YDR477W, strain SNF1, active compounds read low) of the same compound?
Its normalized growth is 0.859.

And the normalized growth (S. cerevisiae deletion strains, locus YER123W, strain YCK3, active compounds read low)?
Its normalized growth is 0.795.

And the normalized growth (S. cerevisiae deletion strains, locus YER133W, strain GLC7, active compounds read low)?
The normalized growth was 0.821.

What about the normalized growth (S. cerevisiae deletion strains, locus YFL009W, strain cdc4, active compounds read low) of the same compound?
The normalized growth was 0.946.

What about the normalized growth (S. cerevisiae deletion strains, locus YFL029C, strain CAK1, active compounds read low) of the same compound?
The normalized growth was 0.949.

What about the normalized growth (S. cerevisiae deletion strains, locus YFR003C, strain YPI1, active compounds read low) of the same compound?
The normalized growth was 0.944.

What about the normalized growth (S. cerevisiae deletion strains, locus YFR019W, strain FAB1, active compounds read low) of the same compound?
Its normalized growth is 0.841.

And the normalized growth (S. cerevisiae deletion strains, locus YFR028C, strain CDC14, active compounds read low)?
Its normalized growth is 0.948.

And the normalized growth (S. cerevisiae deletion strains, locus YGR040W, strain KSS1, active compounds read low)?
The normalized growth was 0.853.

What about the normalized growth (S. cerevisiae deletion strains, locus YGR052W, strain FMP48, active compounds read low) of the same compound?
The normalized growth was 0.787.

And the normalized growth (S. cerevisiae deletion strains, locus YGR092W, strain DBF2, active compounds read low)?
Its normalized growth is 0.775.

And the normalized growth [2]?
Its normalized growth is 0.695 (active).

And the normalized growth (S. cerevisiae deletion strains, locus YHR079C, strain IRE1, active compounds read low)?
Its normalized growth is 0.843.

What about the normalized growth (S. cerevisiae deletion strains, locus YHR082C, strain KSP1, active compounds read low) of the same compound?
Its normalized growth is 0.835.

What about the normalized growth (S. cerevisiae deletion strains, locus YHR205W, strain SCH9, active compounds read low) of the same compound?
The normalized growth was 0.68.

What about the normalized growth (S. cerevisiae deletion strains, locus YIL147C, strain SLN1, active compounds read low) of the same compound?
The normalized growth was 0.952.

And the normalized growth (S. cerevisiae deletion strains, locus YJL095W, strain BCK1, active compounds read low)?
Its normalized growth is 0.617.

And the normalized growth (S. cerevisiae deletion strains, locus YJL128C, strain PBS2, active compounds read low)?
Its normalized growth is 0.914.

And the normalized growth (S. cerevisiae deletion strains, locus YJL157C, strain FAR1, active compounds read low)?
The normalized growth was 0.885.

And the normalized growth (S. cerevisiae deletion strains, locus YJR016C, strain ILV3, active compounds read low)?
The normalized growth was 0.956.

And the normalized growth (S. cerevisiae deletion strains, locus YJR066W, strain TOR1 (second series), active compounds read low)?
The normalized growth was 0.813.

And the normalized growth (S. cerevisiae deletion strains, locus YJR066W, strain TOR1, active compounds read low)?
The normalized growth was 0.767.

And the normalized growth (S. cerevisiae deletion strains, locus YKL048C, strain ELM1, active compounds read low)?
The normalized growth was 0.939.

What about the normalized growth (S. cerevisiae deletion strains, locus YKL067W, strain YNK1, active compounds read low) of the same compound?
The normalized growth was 0.87.

What about the normalized growth (S. cerevisiae deletion strains, locus YKL101W, strain HSL1, active compounds read low) of the same compound?
Its normalized growth is 0.87.

And the normalized growth (S. cerevisiae deletion strains, locus YKL193C, strain SDS22, active compounds read low)?
The normalized growth was 0.952.

What about the normalized growth (S. cerevisiae deletion strains, locus YKL203C, strain TOR2, active compounds read low) of the same compound?
The normalized growth was 0.907.

What about the normalized growth (S. cerevisiae deletion strains, locus YLR113W, strain HOG1, active compounds read low) of the same compound?
The normalized growth was 0.696 (active).

What about the normalized growth (S. cerevisiae deletion strains, locus YLR133W, strain CKI1, active compounds read low) of the same compound?
Its normalized growth is 0.91.

And the normalized growth (S. cerevisiae deletion strains, locus YLR403W, strain SFP1, active compounds read low)?
The normalized growth was 0.795.

And the normalized growth (S. cerevisiae deletion strains, locus YML070W, strain DAK1, active compounds read low)?
The normalized growth was 0.831.

What about the normalized growth (S. cerevisiae deletion strains, locus YMR001C, strain CDC5, active compounds read low) of the same compound?
The normalized growth was 0.945.

And the normalized growth (S. cerevisiae deletion strains, locus YMR205C, strain PFK2 (second series), active compounds read low)?
The normalized growth was 0.885.

What about the normalized growth (S. cerevisiae deletion strains, locus YMR277W, strain FCP1, active compounds read low) of the same compound?
Its normalized growth is 0.951.

What about the normalized growth (S. cerevisiae deletion strains, locus YNL006W, strain LST8, active compounds read low) of the same compound?
Its normalized growth is 0.959.

And the normalized growth (S. cerevisiae deletion strains, locus YNL020C, strain ARK1, active compounds read low)?
The normalized growth was 0.891.

And the normalized growth (S. cerevisiae deletion strains, locus YNL161W, strain CBK1, active compounds read low)?
The normalized growth was 0.955.

What about the normalized growth (S. cerevisiae deletion strains, locus YNL183C, strain NPR1, active compounds read low) of the same compound?
The normalized growth was 0.79.

And the normalized growth (S. cerevisiae deletion strains, locus YNL207W, strain RIO2, active compounds read low)?
Its normalized growth is 0.948.

What about the normalized growth (S. cerevisiae deletion strains, locus YNL222W, strain SSU72, active compounds read low) of the same compound?
Its normalized growth is 0.951.

And the normalized growth (S. cerevisiae deletion strains, locus YNL307C, strain MCK1 (second series), active compounds read low)?
The normalized growth was 0.825.

And the normalized growth (S. cerevisiae deletion strains, locus YOL078W, strain AVO1, active compounds read low)?
Its normalized growth is 0.943.

And the normalized growth (S. cerevisiae deletion strains, locus YOL136C, strain PFK27, active compounds read low)?
The normalized growth was 0.853.

And the normalized growth (S. cerevisiae deletion strains, locus YOR061W, strain CKA2, active compounds read low)?
The normalized growth was 0.843.

What about the normalized growth (S. cerevisiae deletion strains, locus YOR119C, strain RIO1, active compounds read low) of the same compound?
The normalized growth was 0.905.

And the normalized growth (S. cerevisiae deletion strains, locus YOR231W, strain MKK1, active compounds read low)?
The normalized growth was 0.751.

And the normalized growth (S. cerevisiae deletion strains, locus YOR329C, strain SCD5, active compounds read low)?
The normalized growth was 0.95.

What about the normalized growth (S. cerevisiae deletion strains, locus YPL031C, strain PHO85, active compounds read low) of the same compound?
The normalized growth was 0.841.

What about the normalized growth (S. cerevisiae deletion strains, locus YPL153C, strain RAD53, active compounds read low) of the same compound?
The normalized growth was 0.85.

And the normalized growth (S. cerevisiae deletion strains, locus YPL204W, strain HRR25, active compounds read low)?
The normalized growth was 0.857.

What about the normalized growth (S. cerevisiae deletion strains, locus YPL209C, strain IPL1, active compounds read low) of the same compound?
Its normalized growth is 0.949.

And the normalized growth (S. cerevisiae deletion strains, locus YPL256C, strain CLN2, active compounds read low)?
The normalized growth was 0.917.

And the normalized growth (S. cerevisiae deletion strains, locus YPR025C, strain CCL1, active compounds read low)?
Its normalized growth is 0.95.

What about the normalized growth (S. cerevisiae deletion strains, locus YPR106W, strain ISR1, active compounds read low) of the same compound?
The normalized growth was 0.95.

What about the normalized growth (S. cerevisiae deletion strains, locus YPR111W, strain DBF20, active compounds read low) of the same compound?
Its normalized growth is 0.935.

And the normalized growth (S. cerevisiae deletion strains, strain NNK1, active compounds read low)?
Its normalized growth is 0.944.

And the normalized growth (S. cerevisiae deletion strains, strain TSCII, active compounds read low)?
The normalized growth was 0.952.
